Here are results for 76 compounds from paper PMC4552634, “A New Set of Chemical Starting Points with Plasmodium falciparum Transmission-Blocking Potential for Antimalarial Drug Discovery” (PLoS ONE, 2015).

In general, % Inhibition refers to the relative decrease from the control value, in per cent.

The structures appear in SMILES notation. Out of some 13,000 compounds screened, about 3,200 (25%) showed an effect of 50% or more. This is one part of the list.

For this test, the system named is P. falciparum stage V gametocytes. Set-up: BacTiter-Glo ATP luminescence viability of purified stage V gametocytes in 384-well plates, per cent inhibition versus DMSO. The conditions noted are these: 48 h, 5 µM; inhibitor.
Take `O=C(/C=C/c1ccc(Cl)c(Cl)c1)NC1CCC(N2CCC(c3c[nH]c4ccccc34)CC2)CC1` (stereo not drawn) [TCMDC-139778]: the “% Inhibition” value was -27.83%. The figure for `CCN(CC)CCOc1ccc(Nc2ncc3cc(-c4c(Cl)cccc4Cl)c(=O)n(C)c3n2)cc1` [TCMDC-140940] is 0.9022%. For the compound `O=C(O[C@H]1CN[C@H](C#Cc2cc3c(Nc4ccc(OCc5cccc(F)c5)c(Cl)c4)ncnc3s2)C1)N1CCCC1` [TCMDC-135291], the “% Inhibition” value is on record as -17.95%. In the case of `S=C(Nc1ccccc1Cl)NC1CCC(CN2CCC(c3c[nH]c4ccccc34)CC2)CC1` (stereo not shown) [TCMDC-140179] it was 20.48%. The figure for `Cc1c(S(=O)(=O)Nc2ccc3nccc(N4CCN[C@H](C)C4)c3c2)sc2ccc(Cl)cc12` [TCMDC-139483] is -5.538%. The figure for `CN(C)c1ccc(CN2CCC(NC(=O)c3ccc(-c4ccccc4F)s3)CC2)cc1` [TCMDC-134326] is -40.45%; for `Oc1ccc2ccccc2c1CNC1CCCCCC1` [TCMDC-137607] it is 9.064%.

Turning to `CCCCCCCN1CC[C@@H](CCCc2ccnc3ccc(OC)cc23)[C@@H](CCN)C1` [TCMDC-139278], the “% Inhibition” value turned out to be 113.6%. In the case of `COc1cc(OC)c2c(C)cc(NCCCn3ccnc3)nc2c1` [TCMDC-125762] it was 61.26%. As for `CCOc1ccc2nc(N(CCCn3ccnc3)C(=O)C=Cc3cccs3)sc2c1` [TCMDC-124925], the “% Inhibition” value was -19.53%. The figure for `COc1cc2nc(N(C)C3CCN(Cc4ccccc4)CC3)nc(N)c2cc1OC` [TCMDC-131894] is 19.02%; for `O=C(/C=C/c1ccccc1Cl)NC1CCC(CN2C3CCC2CC(c2c[nH]c4ccccc24)C3)CC1` (stereo not shown) [TCMDC-139931] it is 92.87%; for `O=C(O)C(F)(F)F.c1ccc(-n2ncc(CNCc3ccc(-c4cccc(-c5nc6ccccc6[nH]5)c4)cc3)n2)cc1` [TCMDC-132564] it is -40.42%. The figure for `CC(C)(Cc1ccc(Cl)cc1)NCCCCCCNCCc1ccc(O)c(O)c1` [TCMDC-131277] is 114.6%. In the case of `COc1ccc(CCN(C)CCCCNC(=O)c2ccc(NC(=O)c3ccc(Cl)cc3)cc2)c(OC)c1` [TCMDC-138506] it was 49.32%; in that of `COc1ccc(-c2cccc(NC(=O)c3ccc(C#N)cc3)c2)cc1CN1CCCC1` [TCMDC-132611], 11.39%; in that of `COc1cc(-c2ccc3c(-c4ccc(C(=O)N5CCN(C)CC5)cc4)[nH]nc3n2)cc(OC)c1OC` [TCMDC-124890], 40.62%.

Regarding `O=C(Nc1ccc(-c2csc3nccn23)cc1)c1ccc(Cl)cc1` [TCMDC-137159], the “% Inhibition” value is given as 11.24%. As to `Cn1cc(CN2CCC(OC(c3ccccc3)c3ccc(Cl)cc3)CC2)cn1` (stereo not shown) [TCMDC-136165], the “% Inhibition” value is listed as 63.85%. Take `Nc1ccc2[nH]cc(C3CCN(CC4CCC(NC(=O)/C=C/c5ccccc5Cl)CC4)CC3)c2n1` (stereo not shown) [TCMDC-140063]: the “% Inhibition” value is listed as 106.2%.

Turning to `FC(F)(F)c1cccc(Nc2nc(-n3ccnc3)nc(-n3ccnc3)n2)c1` [TCMDC-123871], the “% Inhibition” value is 5.028%. In the case of `c1ccc([C@H]2CN3CCSC3=N2)cc1` [TCMDC-125847] it was 1.326%; in that of `CCc1nc(N)nc(N)c1-c1ccc(C(C)(C)C)cc1` [TCMDC-137367], 5.64%. On to `COc1ccc(CN2CCC(NCc3cccc(-n4ccnc4)c3)CC2)cc1` [TCMDC-141651], for which the “% Inhibition” value is reported as 14.29%. For `N=C(N)NN=CC(=O)Nc1ccc(Br)cc1` [TCMDC-137562], the “% Inhibition” value was found to be -7.978%. The figure for `Oc1ccccc1CN1CCC(CCOC(c2ccccc2)c2ccc(Cl)cc2)CC1` (stereo not shown) [TCMDC-136039] is 23.64%. The figure for `COc1ccc(-c2nc(NC(=O)CS(=O)(=O)c3ccc(C)cc3)sc2C)cc1` [TCMDC-124318] is 31.51%; for `O=C(Nc1cccc(CN2CCN(C(=O)c3cccc(F)c3)CC2)c1)c1cccs1` [TCMDC-136330] it is 79.41%; for `O=C(NCCCCN1CCC(c2ccc3c(c2OCCO)CCCC3)CC1)c1ccc(-c2ccc(C(F)(F)F)cc2)cc1` [TCMDC-138714] it is 98.87%. The figure for `Cc1c(Cc2ccc(F)cc2)c(Cl)nc2nc(N)nc(N)c12` [TCMDC-137680] is -6.829%; for `COc1ccccc1N=C1SC(=Cc2cn(CC(=O)N3CCCc4ccccc43)c3ccccc23)C(=O)N1C1CCCCC1` [TCMDC-124809] it is 13.24%. Regarding `FC(F)(F)c1ccc2[nH]c(-c3ccc(-c4ccc(CN5CCN(c6cnccn6)CC5)cc4)cc3)nc2c1.O=C(O)C(F)(F)F` [TCMDC-132678], the “% Inhibition” value is -10.34%. Take `CCn1c(-c2nonc2N)nc2c(-c3cccc(NC(=O)Nc4cccc(OC)c4)c3)ncc(OCCCN)c21` [TCMDC-136180]: the “% Inhibition” value is given as 96.94%.

Take `CCCc1cc(Cc2cnc(N)nc2N)cc(CCC)c1OCCCCC(=O)O` [TCMDC-137293]: the “% Inhibition” value worked out at -0.4294%.

In the case of `c1cn(-c2ccc(CNc3nccc(Nc4ccc(OCCN5CCOCC5)cc4)n3)cc2)cn1` [TCMDC-134665], the “% Inhibition” value is reported as 13.33%. In the case of `CN(C)c1cc2c(Nc3ccc4nc(Cc5ccccc5)[nH]c4c3)ncnc2cn1` [TCMDC-137304] it was -2.875%; in that of `O=C(/C=C/c1ccc(Cl)c(Cl)c1)NCCCCCN1CCC(CCNC(=O)C2(c3ccc(Cl)cc3)CC2)CC1` [TCMDC-140000], 67.34%. In the case of `COc1cc2nc(N3CCC(CNC(=O)c4ccc(-c5ccc(C(=O)N(C)C)cc5)c(OCCO)c4)CC3)nc(N)c2cc1OC` [TCMDC-138742] it was 39.21%. For `CCCc1cccc(OC)c1OCCCON1C(N)=NC(N)=NC1(C)C` [TCMDC-131338], the “% Inhibition” value amounted to -11.7%. The figure for `COC(=O)c1ccc2nc(-c3cc(-c4cccc(-c5ccccc5)c4)cnc3N)[nH]c2c1` [TCMDC-135320] is -16.97%; for `Cc1cc(N2CCCC2)nc(Nc2ccc(NC(=O)c3ccccc3C)cc2)n1` [TCMDC-124711] it is -8.542%; for `CC(=O)c1c(Cc2ccccc2Cl)c[nH]c1C` [TCMDC-125433] it is -14.2%. As for `CCCCCCOc1ccc(C(N)=NCc2ccccc2)c2c1CCCC2` [TCMDC-131554], the “% Inhibition” value is 15.01%. The figure for `COc1ccc(NC(=O)C2c3ccccc3C(=O)N(C3CCCC3)C2c2cccs2)cc1OC` (stereo not shown) [TCMDC-124695] is 88.1%.

For the compound `COc1ccc(-c2ccc(Nc3cccc(S(=O)(=O)CCN4CCC(CCN(C)C)CC4)c3)nc2)cn1` [TCMDC-134376], the “% Inhibition” value is 26.53%.

On to `COc1ccc(NS(=O)(=O)c2ccc(C(=O)Nc3ccc(OC(F)(F)F)cc3)cc2)cc1N1CCN(CC2CC2)CC1` [TCMDC-136298], for which the “% Inhibition” value is recorded as -1.186%. The figure for `C[C@H](N[C@H]1CCCc2c1[nH]c1ccc(Br)cc21)c1ccccc1` [TCMDC-138915] is -58.95%; for `O=S(=O)(NCCN1CCCC1)c1ccc(-c2ccc(CNCc3ccc(F)cc3)cc2)cc1F` [TCMDC-132287] it is 42.7%; for `O=C(NCCCCN1CCC(c2ccc3c(c2OCCN2CCCC2)CCCC3)CC1)c1ccc(-c2ccc(C(F)(F)F)cc2)cc1` [TCMDC-138768] it is 107.4%. In the case of `CN1CCN(c2ccc(CNc3ccc4ncc(-c5cccc(OC(F)(F)F)c5)n4n3)cc2)CC1` [TCMDC-136690] it was 11.23%; in that of `O=[N+]([O-])c1cccc(CNCC2CCN(Cc3ccc(-c4ccccc4)cc3)CC2)c1` [TCMDC-141208], 17.3%. As for `Cc1cc(Br)c(OCCCON2C(N)=NC(N)=NC2(C)C)c(Br)c1` [TCMDC-131365], the “% Inhibition” value was 37.66%. On to `CCC[C@@H]([C@@H](CC1CCCCC1)C(=O)N[C@H](C(=O)Nc1ccccn1)[C@H](C)CC)N(O)C=O` [TCMDC-138122], for which the “% Inhibition” value is reported as -1.104%. In the case of `CC(=O)c1cccc2c(NC(=O)Nc3ccc4nccc(N5CCN(C)CC5)c4c3)cccc12` [TCMDC-139345] it was -42.22%. The figure for `COc1cc(Br)c(NC(=O)Nc2ccc(C(F)(F)F)c(O[C@@H]3CCN(C)C3)c2)cc1OC` [TCMDC-135186] is -75.17%; for `CCCCC(N)COc1cccc2c(-c3ccncc3)c(-c3cccc(NC(=O)Nc4ccccc4)c3)nn12` (stereo not shown) [TCMDC-135537] it is 58.08%. The figure for `CC1CN(c2ccc3occ(C(=O)Nc4ccc(-c5ccncc5)c(Cl)c4)c3c2)CC(C)N1C` (stereo not drawn) [TCMDC-141360] is 38.63%; for `Cc1ccc2c(=O)cc(CCc3cccc(F)c3F)n(CC(=O)N(Cc3ccc(-c4ccc(C(F)(F)F)cc4)cc3)C3CCN(C)CC3)c2n1` [TCMDC-141317] it is 107%. Consider `COc1ccc(-c2cccc(NC(=O)c3cccc(C#N)c3)c2)cc1CN1CCCC1` [TCMDC-132623], for which the “% Inhibition” value is 25.04%. Turning to `COc1ccc(-c2ccc(NC(=O)c3ccc(C#N)cc3)cc2)cc1CN1CCC(O)CC1` [TCMDC-132522], the “% Inhibition” value is listed as -51.71%. The figure for `CS(=O)(=O)N1CC2(CCN(CCC(NC(=O)/C=C/c3ccccc3)c3ccc(Cl)c(Cl)c3)CC2)c2ccccc21` (stereo not shown) [TCMDC-141763] is 8.889%; for `CC(Cc1ccc(CNC(=O)NCc2ccc(CC(C)NCCc3cccc(Cl)c3)cc2)cc1)NCCc1cccc(Cl)c1` (stereo not shown) [TCMDC-139648] it is 111.4%. The figure for `CCNc1cc(C(=O)N[C@@H](Cc2ccccc2)[C@H](O)CNCc2cc(OC)cc(OC)c2)cc(N2CCCS2(=O)=O)c1` [TCMDC-134557] is -5.029%; for `CC(=O)Nc1sc(C)c(C)c1CN1CCc2ccccc2C1` [TCMDC-124498] it is -41.39%; for `CS(=O)(=O)N1CC2(CCN(CCC(NC(=O)NCc3ccc(Cl)c(Cl)c3)c3ccc(Cl)c(Cl)c3)CC2)c2ccccc21` (stereo not drawn) [TCMDC-141769] it is -4.824%. For the compound `O=C(NCc1ccc(S(=O)(=O)N2CCC(CN3CCC(c4c[nH]c5ccccc45)CC3)CC2)s1)c1ccccc1` [TCMDC-140170], the “% Inhibition” value is 48.92%.

As for `CCN(CC)C(=NC(=N)Nc1ccc(Cl)cc1)NCCCCCCCCNC(=NC(=N)Nc1ccc(Cl)cc1)N(CC)CC` [TCMDC-131812], the “% Inhibition” value is 116.8%. As to `C=C1N(C)c2cc([N+](=O)[O-])c(N)cc2C1(C)C` [TCMDC-125319], the “% Inhibition” value was -63.8%. The figure for `CCOc1cc(CC)ccc1C1CCN(CCN2CCC(CNC(=O)c3ccc(-c4ccc(C#N)cc4)cc3)CC2)CC1` [TCMDC-138847] is 107.7%; for `Cc1cc(-c2ccc(O)c(CNC3CCCCC3)c2)cnc1N` [TCMDC-138129] it is -11.73%; for `CN(Cc1ccc(NC(=O)NC2CCN(C(=O)/C=C/c3ccc(Cl)c(Cl)c3)CC2)cc1)C1CCOCC1` [TCMDC-140523] it is 15.53%. In the case of `Fc1ccc2nc(-c3ccc(-c4ccc(CNCCN5CCNCC5)cc4)cc3)[nH]c2c1` [TCMDC-132866] it was 95.81%; in that of `CCn1c(-c2nonc2N)nc2c(-c3ccccc3)ncc(OCCCCNCCc3ncc[nH]3)c21` [TCMDC-136000], 104.7%; in that of `CNCCNCc1cccc(-c2ccc(-c3nc4c(C)cccc4[nH]3)cc2)c1` [TCMDC-132831], 94.01%. The figure for `CCOC(=O)c1cnc2cc(N3CCCC3)c(Cl)cc2c1OCC` [TCMDC-131990] is 37.97%; for `CCC(C)CN1CCC(N(C)c2cc(NC(=O)c3ccc(F)cc3)ccn2)CC1` (stereo not shown) [TCMDC-134951] it is 19.56%.
